Assay [1] is described as follows: P. berghei load reduction in hepatocytes – cell-based, HepG2, luciferase luminescence, HepG2 viability, primary screen (AID 624349; in the data active = parasite load remaining mostly below about 12%, no sharp cut-off; inactive = mostly above about 10%;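 also: 100% = mean of DMSO negative control wells on the same plate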). As to conditions: P. berghei liver stage in HepG2, luciferase luminescence, concentration not given here; parasite load remaining: stronger effect = lower value; viability: measured here: HepG2 viability without parasites.
Assay [2] in a line: viability loss in pontine glioma line – cell-based, SU-DIPG-XIII, MIPE4.0, CellTiter-Glo, qHTS, dose response (AID 1347061; cut-off not given, nearly all actives have AC50 up to about 37 µM;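 also: cells exposed to compound for 48 hours before readout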). The note with it: CellTiter-Glo ATP luminescence. On the technique in general: In ATP-based viability assays light output follows the ATP content of the culture.
A short description of assay [3]: compounds altering HSF1 focus formation in cells – imaging, Selleck Cancer Library (AID 1347162; in the data active = plate-normalised HSF1 focus index below about 0.46). As to conditions: human cells, HSF1 nuclear foci imaging, at 10 µM; SSMD: measured here: HSF1 foci SSMD mean; cell count: measured here: cell number; plate-normalised HSF1 focus index: stronger effect = lower value.
Assay [4] deals with NAD(+) hydrolase SARM1 (Homo sapiens) (UniProt Q6SZW1). The assay is described as follows: blocking NAD cleavage by SARM1 SAM-TIR – cell lysate, NAD-Glo luminescence (AID 1508614;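 active = compound whose remaining NAD level is above about 45 nM, limit read from the data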;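 also: higher remaining NAD means stronger inhibition of SARM1 NADase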). The note with it: SAM-TIR HEK293T lysate NADase, at 1 µM, stronger effect = higher value.
Assay [5] can be described thus: growth inhibition, single agent or in combination, cell-based, chromothripsis tumors, cisplatin or BGB combos (AID 1671449).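 Also: cells exposed for 96 hours; 0% = vehicle DMSO and 100% = killing by high DMSO.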 The note with it: LFS_MB_P medulloblastoma cells.
A short description of assay [6]: growth inhibition, single agent and combos, cell-based, chromothripsis tumors, cisplatin or BGB combos (AID 1671450).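 Also: cells exposed to compound for four days; 0% = vehicle DMSO and 100% = cell killing by high DMSO.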 The note with it: HDN33 neuroblastoma cells, stronger effect = higher value.
A short description of assay [7]: growth inhibition, single agents and combos, ICB984, cell-based, cisplatin or BGB combos, synergistic combos for chromothripsis tumors (AID 1671451; call rule not given here;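 also: cells exposed for 96 hours before readout; 0% = vehicle DMSO and 100% = killing by high DMSO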). The note with it: ICB984 medulloblastoma cells, drug combinations, stronger effect = higher value.
Assay [8] can be described thus: growth inhibition, single agents and combos, LFS_MB_1R, cell-based, cisplatin or BGB combos, synergistic combos for chromothripsis tumors (AID 1671452).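 Also: cells exposed for 96 hours before readout.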 The note with it: LFS_MB_1R medulloblastoma cells, stronger effect = higher value.
Assay [9] is described as follows: growth inhibition, single agents and combos, HTB85, cell-based, BGB or cisplatin IC20 combos, synergistic combos for chromothripsis tumors (AID 1671453).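 Also: cells exposed for 96 hours before readout; 0% = vehicle DMSO and 100% = high DMSO killing control.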 As to conditions: HTB85 osteosarcoma cells, drug combinations, stronger effect = higher value.
Assay [10] in a line: growth inhibition, single agents and combos, CRL2098, cell-based, BGB or cisplatin IC20 combos, synergistic combos for chromothripsis tumors (AID 1671454).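 Also: cells exposed for 96 h before readout; 0% = vehicle DMSO and 100% = killing by high DMSO.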 As to conditions: CRL2098 osteosarcoma cells, drug combinations, stronger effect = higher value.
Assay [11] can be described thus: growth inhibition, single agents and combos, HD-MB03, cell-based, BGB or cisplatin IC20 combos, synergistic combos for chromothripsis tumors (AID 1671455; in the data active = inhibition above about 83%;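 also: 0% = vehicle DMSO and 100% = high DMSO as cytotoxic control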). The note with it: HD-MB03 medulloblastoma cells, stronger effect = higher value.
A short description of assay [12]: growth inhibition, single agents and combos, UWB1.289, cell-based, BGB or cisplatin combos, synergistic combos for chromothripsis tumors (AID 1671456).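 Also: cells exposed to compound for four days; 0% = vehicle DMSO and 100% = killing by high DMSO.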 As to conditions: UWB1.289 ovarian carcinoma cells, stronger effect = higher value.
A short description of assay [13]: growth inhibition, single agents and combos, LFS_MB_2R, cell-based, cisplatin combos, synergistic combos for chromothripsis tumors (AID 1671457).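 Also: cells exposed to compound for four days before readout.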 As to conditions: LFS_MB_2R medulloblastoma cells, stronger effect = higher value.
Assay [14] is described as follows: growth inhibition, MDA-MB-436, cell-based, BGB or cisplatin combos, synergistic combos for chromothripsis tumors (AID 1671458; call rule not given here;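 also: cells exposed for 96 hours; 0% = vehicle DMSO and 100% = killing by high DMSO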). The note with it: MDA-MB-436 breast carcinoma growth inhibition, drug combinations, stronger effect = higher value.
The nature of assay [15]: UWB1.289_BRCA1 ovarian cancer growth, cell-based, BGB or cisplatin combinations (AID 1671459). The note with it: UWB1.289 BRCA1 ovarian carcinoma, drug combinations, stronger effect = higher value.
Assay [16] is described as follows: drug combination toxicity in non-malignant astrocytes – cell-based, BGB or cisplatin IC20 combos, cytotoxicity control for chromothriptic childhood tumor combination screen (AID 1671460).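 Also: cells exposed to compounds for 96 hours before viability readout; 0% = vehicle and 100% = killing control.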 The note with it: Human astrocytes, viability inhibition, drug combinations, at 0.5 µM, stronger effect = higher value.
A short description of assay [17]: BT084 cell growth, single and combined drugs, ICGC_MB145, cisplatin and BGB IC40 combos (AID 1671461).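 Also: cells exposed to drugs for 96 hours; 0% = vehicle DMSO and 100% = high DMSO full killing control.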 The note with it: BT084 medulloblastoma cells, drug combinations, stronger effect = higher value.
Assay [18] is described as follows: RCMB18 cell growth, single agent and combined, cisplatin and BGB IC40 combos (AID 1671462).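 Also: cells exposed to compound for four days.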 The note with it: RCMB18 medulloblastoma cells, stronger effect = higher value.
Assay [19] in a line: CRL1545 cell growth, single agent and combined, cisplatin and BGB IC20 combos (AID 1671464).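 Also: cells exposed to compound for 96 hours before readout; 0% = vehicle DMSO and 100% = high DMSO killing control.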 As to conditions: CRL1545 osteosarcoma cells, stronger effect = higher value.
[20] abbreviates: measured here: combination with BGB IC40, at 0.05 µM.
[21] abbreviates: measured here: with BGB IC20 combination, at 0.5 µM.
Setting [22] is: measured here: with cisplatin IC20 combination, at 0.5 µM.
Where [23] appears, read: measured here: combination with cisplatin, at 0.5 µM.
Where [24] appears, read: measured here: combination with cisplatin, at 5 µM.

By viability is commonly meant a read-out of living cells in per cent, often relative to untreated cells. The inhibition is the drop in the measured response relative to a control, in per cent.

Molecules are shown by their SMILES. Results filed as inconclusive are left out. Calls of active or inactive are those of the source. Rule as the data show it, unless noted: active = inhibition above about 80%; inactive = the rest.

Sequence of NAD(+) hydrolase SARM1 (Homo sapiens) (Q6SZW1 whole entry, looked up): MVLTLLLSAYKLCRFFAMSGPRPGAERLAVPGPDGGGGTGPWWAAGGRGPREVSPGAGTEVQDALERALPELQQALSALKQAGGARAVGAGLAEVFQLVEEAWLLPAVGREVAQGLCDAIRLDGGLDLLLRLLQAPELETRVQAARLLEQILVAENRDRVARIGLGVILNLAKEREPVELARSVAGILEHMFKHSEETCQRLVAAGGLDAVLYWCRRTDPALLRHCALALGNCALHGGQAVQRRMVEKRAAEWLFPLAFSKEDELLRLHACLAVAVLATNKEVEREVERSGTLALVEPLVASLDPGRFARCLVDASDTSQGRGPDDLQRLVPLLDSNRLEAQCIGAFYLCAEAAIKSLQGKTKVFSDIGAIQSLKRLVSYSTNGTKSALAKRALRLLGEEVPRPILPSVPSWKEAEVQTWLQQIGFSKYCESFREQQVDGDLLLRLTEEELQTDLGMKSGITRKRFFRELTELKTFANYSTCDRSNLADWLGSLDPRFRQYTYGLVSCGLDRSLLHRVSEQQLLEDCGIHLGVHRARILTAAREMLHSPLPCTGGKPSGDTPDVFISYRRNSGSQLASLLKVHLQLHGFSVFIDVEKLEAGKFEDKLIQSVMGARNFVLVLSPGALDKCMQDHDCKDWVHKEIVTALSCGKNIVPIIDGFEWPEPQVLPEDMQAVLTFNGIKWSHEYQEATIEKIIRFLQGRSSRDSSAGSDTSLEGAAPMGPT

For the molecule `CC(C)(C)c1cc(C=C(C#N)C#N)cc(Br)c1O`, in [1], the parasite load remaining is 43.4% (inactive) and the viability came out at 165%.
As to `COc1ccc2c(c1)CN(C)CC2c1ccc(Cl)c(Cl)c1` (centres undefined), the result in [2] was inactive.
As for `CC1=C2C[C@H]3[C@@H](CC=C4C[C@@H](O)CC[C@@]43C)[C@@H]2CC[C@]12O[C@@H]1C[C@H](C)CN[C@H]1[C@H]2C`, in assay [3], the SSMD amounted to 2.32, the cell count was 7300 and the plate-normalised HSF1 focus index was 1.08 (inactive).
For `CC(=O)Nc1ccc(OC[C@](C)(O)C(=O)Nc2ccc([N+](=O)[O-])c(C(F)(F)F)c2)cc1` the same measures were 0.174, 7020 and 1.01 (inactive).
As to `C[C@@H]1O[C@@H](O[C@@H]2C=C3CC[C@@H]4[C@H](CC[C@]5(C)[C@@H](c6ccc(=O)oc6)CC[C@]45O)[C@@]3(C)CC2)[C@H](O)[C@H](O)[C@H]1O`, the remaining NAD in assay [4] is 10 nM (inactive).
Same read-out and setting: the figure for `C[C@]12CC[C@H]3[C@@H](CC[C@@]45O[C@@H]4C(O)=C(C#N)C[C@]35C)[C@@H]1CC[C@@H]2O` is 10 nM (inactive).
With `Cn1c(COP(=O)(NCCBr)NCCBr)cnc1[N+](=O)[O-]`, the inhibition in assay [5] (at 0.5 µM, stronger effect = higher value) was 16.6% (inactive); in [5] (measured here: combination with BGB IC20, at 0.005 µM), -38.7%; in [5] (measured here: combination with BGB IC40, at 0.005 µM), -32.5%; in assay [5] (setting [20]), -39.8%; in assay [5] (measured here: combination with cisplatin, at 0.5 µM, stronger effect = higher value) it was 62.9%; in [5] (measured here: combination with cisplatin, at 5 µM, stronger effect = higher value) it was -58.8%. The inhibition in assay [6] (BGB combo, at 5 µM) is 19.8%; in [6] (at 0.5 µM), -18.8% (inactive); in assay [6] (cisplatin combo, at 5 µM), 19.2%; in assay [6] (setting [21]), -21.2%; in [6] (setting [22]), -10.2%; in assay [6] (single agent, at 5 µM) it was 80.3%. Moreover, the inhibition was -13.2% in assay [7] (BGB IC20 combo, at 0.005 µM); -25.1% in assay [7] (BGB IC40 combo, at 0.005 µM); -34.6% in assay [7] (BGB IC40 combo, at 0.05 µM); -26% (inactive) in assay [7] (at 0.5 µM); -39.4% in [7] (cisplatin combo, at 0.05 µM); -24.4% in assay [7] (cisplatin combo, at 0.5 µM). In addition, the inhibition in [7] (cisplatin combo, at 5 µM) is -33.7%; in assay [7] (measured here: 5 uM single agent, at 5 µM), -29.2%; in assay [8] (at 0.5 µM) it was -28.2% (inactive); in [8] (setting [20]), -23.6%; in [8] (setting [23]), -60.8%; in [8] (setting [24]), 3.76%. In addition, the inhibition was -13.1% (inactive) in assay [9] (at 0.5 µM); -24.6% in [9] (measured here: with BGB IC20, at 0.5 µM); 10.3% in assay [9] (measured here: with BGB IC20, at 5 µM); -0.449% in [9] (measured here: with cisplatin IC20, at 0.5 µM); 2.49% in assay [9] (measured here: with cisplatin IC20, at 5 µM); 1.71% in [9] (single agent, at 5 µM). Besides, the inhibition in assay [10] (at 0.5 µM) was -67.6% (inactive); in assay [10] (measured here: combination with BGB at IC20, at 0.5 µM), -30.9%; in assay [10] (measured here: combination with cisplatin at IC20, at 0.5 µM) it was -117%; in [11] (at 0.5 µM), -3.14% (inactive); in assay [11] (measured here: combo with BGB at IC20, at 0.5 µM) it was -10.4%; in assay [11] (measured here: combo with cisplatin at IC20, at 0.5 µM) it was 4.61%. Moreover, the inhibition in assay [12] (at 0.5 µM) was 3.29% (inactive); in assay [12] (measured here: inhibition with BGB combination, at 0.05 µM) it was -25.1%; in assay [12] (measured here: inhibition with cisplatin combination, at 0.05 µM) it was -14.8%; in [13] (at 0.5 µM) it was -29.8% (inactive); in assay [13] (setting [23]), -33.9%; in assay [13] (setting [24]), -23.3%. The inhibition was -13.5% (inactive) in assay [14] (at 0.5 µM); -12% in assay [14] (measured here: BGB combination, at 0.5 µM); 10.1% in assay [14] (measured here: BGB combination, at 5 µM); -29.2% in [14] (measured here: cisplatin combination, at 0.5 µM); 7.72% in assay [14] (measured here: cisplatin combination, at 5 µM); -3.84% in assay [15] (BGB combination, concentration series, at 5 µM). Moreover, the inhibition in assay [15] (at 0.5 µM) was -16% (inactive); in assay [15] (cisplatin combination, concentration series, at 5 µM) it was -17.2%; in [16], -2.6% (inactive); in assay [16] (measured here: combo with BGB IC20), -17%; in assay [16] (measured here: combo with cisplatin IC20), 9.13%; in [17] (at 0.5 µM) it was -25.1% (inactive). The inhibition in [17] (cisplatin combination, at 0.5 µM) was -38.4%; in [17] (cisplatin combination, at 5 µM) it was -11.7%; in assay [17] (measured here: BGB IC40 combination 0.05 uM, at 0.05 µM) it was 14.8%; in [17] (single agent, at 5 µM) it was -36.3%; in assay [18] (at 0.5 µM), -3.65% (inactive); in [18] (cisplatin combo, at 5 µM) it was 1.65%. For the same molecule, the inhibition is -12.5% in [18] (measured here: BGB IC40 combination, at 0.05 µM); 13.3% in assay [18] (setting [23]); -38.1% in [18] (single agent, at 5 µM); -36.2% (inactive) in [19] (at 0.5 µM); -10% in assay [19] (setting [21]); -51.7% in assay [19] (setting [22]). Besides, the inhibition in assay [19] (single agent, at 0.05 µM) was -14%; in assay [19] (single agent, at 5 µM), 52.6%.

(Values after PubChem BioAssay.)
